Earlier results, collected in paper PMC11062922 (Nature Chemical Biology, 2023).

Assays:
[1] = system: JAK1(JH2domain-pseudokinase)
[2] = system: JAK2(JH1domain-catalytic)
[3] = system: RSK1(Kin.Dom.1-N-terminal)
[4] = system: RSK3(Kin.Dom.1-N-terminal)
[5] = system: TYK2(JH2domain-pseudokinase)

Measured: KINOMEScan

COc1cc(Nc2ncc3c(C)nc(-c4cc5ccccc5[nH]4)n3n2)cc(OC)c1OC [GW869516X]
active: AMPK-alpha1 89% | AMPK-alpha2 61% | BLK 60% | CIT 100% | CLK1 88% | CLK2 75% | CSNK2A1 96.4% | CSNK2A2 99.7% | DDR1 52% | DDR2 52% | DYRK1A 85% | DYRK1B 81% | EPHB1 58% | FLT3-autoinhibited 75% | FLT3 96.3% | GCN2(Kin.Dom.2,S808G) 88% | HIPK1 79% | INSRR 53% | [1] 98.5% | [2] 54% | KIT 72% | LCK 71% | MAP3K4 52% | MEK5 78% | MERTK 56% | MLK1 93.8% | MLK2 89% | MLK3 87% | NEK11 86% | NEK2 70% | NEK3 89% | NEK5 99% | NEK6 99.6% | NEK7 99.7% | NEK9 90% | PAK3 69% | PIP5K1C 89% | PIP5K2C 90.3% | PKAC-beta 51% | [3] 91.7% | [4] 66% | SLK 63% | SRC 90.1% | STK16 86% | SYK 53% | TBK1 58% | [5] 82% | ULK2 51% | WEE2 85%
